In PubChem BioAssay AID652017 (The Scripps Research Institute Molecular Screening Center, 2013):
Hit rate of the full screen: of about 370,000 compounds, about 3,800 (1%) were called active. Cut-off read from the data, not from the text of the source: active = activation above about 7.8%; inactive = the rest. This excerpt belongs to a sample that is enriched for actives.

Test: SMARCA2 (BRM) function activators, primary screen, cell-based, luminescence, high throughput (AID 652017);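 note: 0% = vehicle wells and 100% = reference activator wells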
Settings: MG213 cells, MMTV-luciferase reporter, dexamethasone, overnight; at 9.1 µM; active compounds read high

activation, inactive:
C#CCNC(=O)C[C@H]1C[C@@]2(C(=O)OC)C(=C[C@H](C(C)C)O[C@@H]2C2CC2)N(Cc2ccco2)C1=O -5.88%
COc1ccc(CN2CC[C@H]3C=CC[C@@H](C(=O)N4CCOCC4)[C@H]3C2=O)cc1OC 1.07%
COc1ccc(-c2nc3n(c(=O)c2C#N)CCS3)c(OC)c1 -2.7%
CCCCn1nnnc1C(c1ccccc1)N1CCN(c2ccccc2OC)CC1 (centres undefined) -1.13%
Cc1ccc(S(=O)(=O)N2C[C@@H]3CCCC[C@@H]3[C@@H](C)[C@H]2c2cn(Cc3ccccc3)c3ccc(F)cc23)cc1 -2.92%
O=C(Nc1ccccn1)C1CCN(S(=O)(=O)c2ccc3c(c2)OCCO3)CC1 -2.23%
O=S1(=O)c2c(NCc3ccco3)cccc2Oc2ccccc2CN1Cc1cn(Cc2cccc(C(F)(F)F)c2)nn1 -3.67%
Cc1nnc(NC(=O)CSc2nccn2-c2cccc(C)c2C)s1 -0.75%
COC(=O)C[C@@H]1CC[C@H]2[C@@H](COc3ccc(NS(=O)(=O)CC(F)(F)F)cc3C(=O)N2C)O1 -3.47%
CC(c1ccc(N)cc1)c1cn(C)c2ccccc12 (centres undefined) 2.03%
COc1cccc(CSc2nnc(-c3cccnc3)n2Cc2ccccc2)c1 -3.94%
O=S1(=O)c2ccc(N3CCN(Cc4ccccc4F)CC3)cc2Oc2ccccc2CN1Cc1cn(Cc2ccc(Cl)cc2)nn1 4.05%
Cc1ccc(-n2c(SCC(=O)Nc3cccc4ccccc34)nnc2-c2ccccn2)cc1 -2.65%
COc1ccc2ccccc2c1CNc1nnnn1C -2.94%
O=C(Nc1ccccc1)N1CCN(Cc2nc3ccccc3c(=O)[nH]2)CC1 -4.04%
COC(=O)C(C)n1cnc2c(nnn2-c2ccc(F)cc2)c1=O (centres undefined) 2.24%
CC(C)C[C@H]1CNC(=O)C(=O)N1C[C@@H]1CCCN1C[C@H](Cc1ccccc1)N1C[C@H](CC(C)C)N(CC2CCCCCC2)C(=O)C1=O -3.56%
COc1ccc(-c2cc(C(F)(F)F)nc(S(C)(=O)=O)n2)cc1OC -11.1%
CCN(CC)CCNC(=O)Cn1cnc2sc(C)c(S(=O)(=O)N3CCOCC3)c2c1=O -6.85%
CC(C)Cc1nnc(NC(=O)CCC(=O)Nc2ccc3cn[nH]c3c2)s1 -4%
CCOC(=O)[C@]12CCCC3=C1N(CCC3)C(=O)[C@@H](CC(=O)N1CCSCC1)C2 -1.03%
COc1ccc(CSc2nnc(-c3cccc(C)c3)n2C)cc1 -2.04%
C[C@H](NC(=O)c1ccccc1Cl)C(=O)OCCOc1cccc(Cl)c1 -0.67%
CCOC(=O)C1=C(c2ccccc2)NC(=O)NC1c1cc(OC)c(OC)cc1OC (centres undefined) -1.63%
COc1ccc(C(=O)OCCN(C)C2CN(Cc3cn(Cc4cccc(C)c4)nn3)S(=O)(=O)C2)cc1OC (centres undefined) -0.46%
CC(CCN1CCC(C(O)(c2ccccc2)c2ccccc2)CC1)Oc1ccc(Cl)cc1 (centres undefined) -5.29%
CCC(c1nc2ccccc2[nH]1)n1c(=O)c(-c2cccs2)nc2ccccc21 (centres undefined) -3.44%
CN(C)Cc1cn(-c2ccc(-c3noc4c3C(=O)N(CC(=O)N3CCOCC3)CC4)cc2)nn1 -2.05%
Cc1ccc(Cn2cc(CN3[C@@H](C)COc4cc(Br)ccc4S3(=O)=O)nn2)cc1 -6.23%
Cc1ccccc1-n1cc(CNC(=O)CC2C(=O)NCCN2C/C=C/c2ccccc2)cn1 (centres undefined) -1.02%
CC(=O)c1cc(-c2ccc3ccccc3c2)c(=O)n2c1CCC2 -0.02%
Cc1sc2ncnc(N3CCC(C(=O)Nc4nc5ccc(Cl)cc5s4)CC3)c2c1C 4.88%
COc1ccc(NC(=O)C(C)SCc2ccccc2)cc1 (centres undefined) -0.97%
CCCCOCCCNC(=O)C[C@H]1C[C@@]2(C(=O)OC)C(=C[C@H](C(C)(C)C)O[C@@H]2C)N(CCc2ccc(OC)c(OC)c2)C1=O -1.39%
COC(=O)[C@H](C(C)C)N(CCc1cn(Cc2ccccc2)nn1)S(=O)(=O)c1ccc(F)cc1Br -6.28%
COc1ccc(CCNC(=O)CN(c2ccccc2)S(C)(=O)=O)cc1 -1.26%
Cc1cc(C)cc(NC(=O)N2CCC(N(C)CCC(C)C)CC2)c1 -3.63%
Cc1ccccc1NC(=O)C1CCN(c2ncccn2)CC1 -1.72%
COc1ccc(OC)c2c(N)c(C#N)c(C(F)(F)C(F)(F)F)nc12 1.9%
COC(=O)[C@]12C[C@H](CC(=O)NCc3cccc4ccccc34)C(=O)N(CCc3ccc(OC)c(OC)c3)C1=C[C@H](C1CCCC1)O[C@@H]2C -1.03%
Cc1cc(C(=O)NN=C/C=C/c2ccco2)n[nH]1 -4.94%
CCCc1cc(=O)oc2c(C)c(OC(C)C(=O)NCC(O)c3ccccc3)ccc12 (centres undefined) -0.91%
COC(=O)C1CN(Cc2ccc(F)cc2)CCS(=O)(=O)N1Cc1ccc(Cl)cc1 (centres undefined) -2.03%

activation, active:
O=C(Nc1ccc2nccnc2c1)c1ccco1 9.43%
COc1cc(CN2CCC(C(N)=O)CC2)ccc1OCc1ccccc1 10.4%
COCn1c(COc2ccccc2)nc2ccccc21 9.21%
CC(C)(C)c1ccc(NC(=O)NCc2ccco2)cc1 8.76%
COc1ccc(-c2cc3ncccc3cn2)cc1 8.94%
Cc1cc2oc3ccc(NCCC4CCCN4C)cc3c(=O)c2cc1C (centres undefined) 8.67%
O=C1Cc2cc(S(=O)(=O)Nc3cccc(F)c3)ccc2N1 9.16%
Cc1ccc(O)c(CNc2nc3ccccc3n2C)c1 9.3%
CCCCn1nnnc1C(c1cc2ccccc2o1)N(C)Cc1ccc(Cl)c(Cl)c1 (centres undefined) 8.8%
N#Cc1ccccc1NC(=O)c1cccc(COc2ccc(Cl)cc2Cl)c1 9.56%
CC(C)(C)C(=O)CSc1nc2ccccc2o1 8.4%
